Among all 16,000 compounds or so, about 2,600 (16%) were called active. About 20% were inconclusive and are not listed. These entries were drawn from the full list. Values without a mark were called inactive. Calls follow the shape of the dose curve; as a rule, active = well fitted curve in the direction sought with a large enough effect; inconclusive = small, poorly fitted or top-dose-only effect, or effect the other way; inactive = no such curve, though single readings can be large or run the other way.
These compounds were tested against Cytochrome P450 2D6 (Homo sapiens) (UniProt P10635) (assay: Cytochrome panel assay with activity outcomes). Details: recombinant CYP, pro-luciferin dealkylation, luminescence, p450-cyp2d6; series mostly up to 57.1 µM; activity, negative = inhibition: at the top concentration.
Sequence of Cytochrome P450 2D6 (Homo sapiens) (P10635 whole entry, looked up): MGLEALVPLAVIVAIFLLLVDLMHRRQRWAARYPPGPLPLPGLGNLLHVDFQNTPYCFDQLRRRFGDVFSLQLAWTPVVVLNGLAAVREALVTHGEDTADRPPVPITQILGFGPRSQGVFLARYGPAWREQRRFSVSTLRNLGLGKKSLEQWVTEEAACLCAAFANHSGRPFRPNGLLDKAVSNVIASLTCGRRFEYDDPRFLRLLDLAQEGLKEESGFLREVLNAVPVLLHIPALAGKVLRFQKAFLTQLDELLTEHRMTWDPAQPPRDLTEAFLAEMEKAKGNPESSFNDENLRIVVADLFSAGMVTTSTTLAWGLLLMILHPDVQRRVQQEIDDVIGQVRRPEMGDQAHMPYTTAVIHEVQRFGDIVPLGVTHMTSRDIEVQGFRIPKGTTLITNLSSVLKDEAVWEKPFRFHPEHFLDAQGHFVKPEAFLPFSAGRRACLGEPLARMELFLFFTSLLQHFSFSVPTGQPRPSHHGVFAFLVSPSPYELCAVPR
For `O=c1onc(-c2cccs2)n1Cc1ccccc1`, the AC50 was 11.2 µM (active). `COCCNc1nc(-c2ccc(C(=O)N(C)C)cc2)nc2ccccc12` was tested, and the “activity, negative = inhibition” value was -9.46%. With `O=C(COC(=O)c1cccc(S(=O)(=O)N2CCN(c3ccccc3)CC2)c1)NCc1ccco1` the “activity, negative = inhibition” value was -24.8%. For `Cc1cccc(NC(=S)NNC(=O)CCn2cc(C)cn2)c1`, the “activity, negative = inhibition” value was -3.85%. `Cc1cccc2nc(C(F)(F)F)nc(=O)n12` was tested, and the “activity, negative = inhibition” value was 37.5%. In the case of `CCCn1cnc2c1c(=O)n(CCCCC(C)=O)c(=O)n2C`, the “activity, negative = inhibition” value is reported as 5.76%. In the case of `Cc1cc(-c2cc(-c3ccc(Cl)cc3)nc(N)c2C#N)co1`, the “activity, negative = inhibition” value is reported as -12.3%. In the case of `COc1cc(/C=C(/C#N)c2nc3ccccc3[nH]2)ccc1OCC(=O)Nc1ccccc1C`, the “activity, negative = inhibition” value is reported as -16.6%. With `Cn1c(-c2ccc3c(c2)OCO3)cc(=O)c2ccccc21` the AC50 was 1.58 µM (active). In the case of `COc1ccc(C(=O)Nc2cc(OC)cc(OC)c2)cc1`, the AC50 is reported as 7.08 µM (active). `Cc1ccc(C(c2nnnn2CC2CCCO2)N2CCN(C(=O)c3ccco3)CC2)cc1` (configuration not stated) was tested, and the “activity, negative = inhibition” value was -15.5%. `CCc1sc(N(C(=O)Cc2ccccc2)c2cccc(F)c2)nc1-c1ccc(C)cc1` was tested, and the “activity, negative = inhibition” value was 3.54%. In the case of `O=S1(=O)C=C(SCc2cccc(Cl)c2)Nc2ccccc21`, the AC50 is reported as 12.6 µM (active). For `COCCn1c(=O)c(-c2cccs2)nc2cnc(N(C)C)nc21`, the “activity, negative = inhibition” value was 15.9%. For `COc1cc2c(cc1OC)C(C(=O)Nc1cccc(C)n1)C(c1cccnc1)N(C)C2=O` (configuration not stated), the “activity, negative = inhibition” value was -18.4%. `Cc1cccc(C(CC(=O)N2CCCC2)c2ccccc2)c1O` (configuration not stated) was tested, and the “activity, negative = inhibition” value was -13.7%. With `O=C(CCCN1C(=O)C2C3C=CC(C3)C2C1=O)N1CCN(c2ccccc2)CC1` (configuration not stated) the “activity, negative = inhibition” value was 0.827%. In the case of `Clc1ccc(-c2csc(N3CCC(c4ccccc4)C3)n2)cc1` (configuration not stated), the “activity, negative = inhibition” value is reported as -15.1%. For `CSc1ccc(CNc2ccc(C)c(C)c2)cc1`, the AC50 was 11.2 µM (active). In the case of `CSc1nnc2c(n1)OC(C)N(C(=O)c1ccccc1)c1ccccc1-2` (configuration not stated), the “activity, negative = inhibition” value is reported as -6.63%. With `CC(=O)NCCNc1ncnc2ccc(-c3ccccc3Cl)cc12` the AC50 was 15.8 µM (active). In the case of `O=C(O)[C@H]1CCCC[C@@H]1c1c2ccc(=O)c(O)c-2oc2c(O)c(O)ccc12`, the activity, negative = inhibition is reported as -0.179% [at 11.4 µM]. In the case of `CN1CCN(c2ncc3ncc(=O)n(Cc4ccc(F)cc4)c3n2)CC1`, the “activity, negative = inhibition” value is reported as -8.01%. `COc1cccc(-c2cncnc2NC2CCNCC2)c1` was tested, and the “activity, negative = inhibition” value was -13.3%. For `CC(C)Sc1cc(N2CCCC2)nc(-c2ccc(F)cc2)n1`, the “activity, negative = inhibition” value was -3.37%. With `CCN1CCN(CCC(=O)Nc2cccc(OC)c2)CC1` the “activity, negative = inhibition” value was -7.68%. `N#Cc1c(NC(=O)CCC(=O)O)ccc2ccccc12` showed an activity, negative = inhibition of 7.11% [at 11.4 µM]. With `CC(C)[C@H](CO)Nc1nc(Nc2cc(N)cc(Cl)c2)c2ncn(C(C)C)c2n1` the “activity, negative = inhibition” value was -14.6%. With `COc1cccc(Nc2ncc3nc(-c4cn(C)c5ccccc45)c(=O)n(CCC#N)c3n2)c1` the “activity, negative = inhibition” value was -4.27%. For `NC(N)=N/N=C\c1ccc(C2CCNCC2)cc1`, the “activity, negative = inhibition” value was -11% [at 11.4 µM]. With `N[C@]1(C(=O)O)CCc2cc(P(=O)(O)O)ccc21` the “activity, negative = inhibition” value was 12.2%. With `COc1ccc2c(c1)c(CC(=O)O)c(C)n2C(=O)c1ccc(Cl)cc1` the “activity, negative = inhibition” value was 9.28%. In the case of `C[C@@H]1CCCN(C[C@@H](O)CN2CCCc3ccccc32)C1`, the AC50 is reported as 1.58 µM (active). `CCOC(=O)CSc1n[nH]c(-c2cccnc2)n1` was tested, and the “activity, negative = inhibition” value was 20%. For `N#Cc1ccccc1-c1ccc2ncnc(N3CCNCC3)c2c1`, the “activity, negative = inhibition” value was -13.2%. With `Cc1cccc(CNc2ncncc2-c2ccc3c(c2)OCO3)c1` the AC50 was 6.31 µM (active). With `Cc1nc(N2CCOCC2)nc(N2CCN(c3ccccc3)CC2)c1[N+](=O)[O-]` the “activity, negative = inhibition” value was -19.2%. In the case of `Cc1ccc(NS(=O)(=O)c2ccc(OCC(=O)Nc3cccc([N+](=O)[O-])c3)c(C)c2)cc1`, the “activity, negative = inhibition” value is reported as -97.9%. For `Cc1noc(C)c1COc1ccc(C(=O)NCC2CCCO2)cc1` (configuration not stated), the “activity, negative = inhibition” value was -5.63%. With `Cc1nnc(NC(=O)c2cccc(NC(=O)C(C)C)c2)s1` the “activity, negative = inhibition” value was -16.4%. For `FC(F)(F)c1ccccc1-c1cncnc1NCCc1cnc[nH]1`, the AC50 was 12.6 µM (active). With `CN(C(=O)CC(NC(=O)c1ccccc1)(c1ccccc1)c1ccccc1)c1ccccc1` the “activity, negative = inhibition” value was -9.41%. With `Clc1ccc(Cn2c(-c3cccnc3Cl)nc3ccccc32)c(Cl)c1` the AC50 was 7.94 µM (active). In the case of `CCOC(=O)CCc1c(C)nc2ncnn2c1C`, the “activity, negative = inhibition” value is reported as 7.84%. In the case of `CC(C)CC(C(=O)OCC(=O)Nc1ncc(Cl)cc1Cl)N1C(=O)c2ccccc2C1=O` (configuration not stated), the AC50 is reported as 25.1 µM (active). `O=C(Oc1oc(-c2ccco2)nc1C=Nc1ccc(Cl)cc1)c1ccco1` was tested, and the “activity, negative = inhibition” value was 6.95%. `O=c1cc(CSc2ccccc2)[nH]c(=S)[nH]1` was tested, and the “activity, negative = inhibition” value was -1.57%. `N#C/C(=C\N1CCNC1=S)C(=O)c1ccc2ccccc2c1` showed an activity, negative = inhibition of -0.81% [at 11.4 µM]. For `Cc1ccc(CN2CC34C=CC(O3)C(C(=O)NCc3ccco3)C4C2=O)cc1` (configuration not stated), the “activity, negative = inhibition” value was -23.4%. For `Cc1cccc(OCC(=O)N/N=C\C=C\c2ccc3c(c2)OCO3)c1C`, the “activity, negative = inhibition” value was -10.2%. With `COc1ccc(/C(C)=N/NC(=O)c2ccc(N(C)C)cc2)cc1` the “activity, negative = inhibition” value was -6.35%. `Cc1nc(SCC(=O)NCCc2ccc(Cl)cc2)nc(C)c1C` was tested, and the AC50 was 3.55 µM (active).

Reference: PubChem BioAssay AID1851 (National Center for Advancing Translational Sciences (NCATS), 2009)
% is scaled to controls: 0 for no effect and ±100 for the full control effect.
